HT1080 IDH1KD tx: kills HT-1080 cells with IDH1 knockdown | HT-1080 IDH1 knockdown viability, ATP luminescence, 48 h | 360,000 tested, 2% active | Potency, µM (titrated, usually from 46.1 µM), for inactives: at the top dose activity, negative = toxicity, hits mostly cytotoxic;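 further: 0% = DMSO wells and -100% = cell-free medium wells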
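Using the IDH1-knockdown HT-1080 line run in the same batch and compound series as the NT line, viability after 48 h at 37 °C was determined by CellTiter-Glo luminescence and expressed as % activity.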
ATXN2 expr inh: inhibitors of ATXN2 expression | HEK-293 ATXN2-luciferase reporter, luminescence, 24 h | Potency, µM (highest dose often 57 µM), for the others: at the highest dose activity change, negative = inhibition, hits mostly inhibitors | 360,000 tested, 0.72% active | AID 1745845; further: on the % scale 0 is the no-effect control and ±100 the full control effect; nearly all actives have a fitted effect of over 55% in size
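qHTS (up to 57 uM final) was run with 24 h compound exposure of reporter cells at 37 °C. Each well was multiplexed: SteadyGlo luminescence measured ATXN2-luciferase expression after a fluorogenic Gly-Phe-AFC viability readout (25 uM final).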
TGFb SMAD3 inh: inhibitors of TGF-b signaling; HepG2 CAGA-GFP TGF-b/SMAD3 reporter, GFP fluorescence, 18 h; TGF-beta stimulated, 500 pg/mL final; Potency, µM (highest dose often 46.1 µM), without a hit: at the highest dose activity, negative = inhibition, most hits filed as inhibitors; 410,000 tested, 1.2% active; AID 588855; further: on the % scale 0 is the no-effect control and ±100 the full control effect; nearly all actives have a fitted effect of over 65% in size
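Smad-responsive CAGA-GFP expression was quantified in HEPG2 cells exposed to compounds and 500 pg/mL final TGF-beta for 18 h at 37 degrees C; unstimulated wells defined full inhibition.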
HepG2 viability: counter-screen for TGF-b inhibitors: cytotoxicity in HepG2 cells; HepG2 CAGA-GFP viability, ATP luminescence, 18 h; Potency, µM (series often up to 46.1 µM), inactives show top-dose activity change, negative = cytotoxicity, hits mostly cytotoxic; 410,000 tested, 0.76% active; AID 588856
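CellTiter-Glo luminescence gave cytotoxicity after 18 hours at 37 degrees C. The cells were HepG2 CAGA-GFP in 1% FBS DMEM, stimulated with 500 pg/mL TGF-beta after compound addition. %Activity was normalised to no-cell wells (complete cell-killing) and DMSO (no toxicity), and curves were fitted and classified.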
HT1080-NT tox: kills 2HG-producing HT-1080-NT fibrosarcoma cells | HT-1080-NT fibrosarcoma viability, CellTiter-Glo ATP luminescence, 48 h | Potency, µM (highest dose often 46.1 µM), for the others: at the top dose activity, negative = less viability, actives largely listed as cytotoxic | 360,000 tested, 1.6% active | AID 686970;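 further: NT is the 2HG producing partner of a matched IDH1 knockdown line; 0% = DMSO-treated cells and -100% = media-only wells without cells; nearly all actives have a fitted effect of over 55% in size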
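Luminescent CellTiter-Glo readout after 48 hours of compound exposure at 37 degrees C defined viability of HT-1080-NT cells. Activity was normalized to DMSO wells and cell-free media wells; concentration-response curves were fitted and assigned curve classes.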
S2 tox: cell viability loss in ATXN counter-screen. Potency, µM (titrated, usually from 56.7 µM), most hits filed as cytotoxic. 400,000 tested, 0.49% active. S2 cells (HEK-293 line with an ATXN2-luciferase reporter) viability, CellTiter-Fluor protease fluorescence, 24 h. AID 651635; further: nearly all actives have a fitted effect of over 40% in size
* = called active by the depositor; i = inactive; ? = inconclusive; / = not tested or not shown; ! = not confirmed by another sample; [ ] = dose if it differs, or a comment. A selection: hits, their analogues and other compounds. The true share with any hit is near 3.9%. The call rests on the fitted dose curve; in most records, active means well fitted curve in the direction sought with a large enough effect; inconclusive means small, poorly fitted or top-dose-only effect, or another doubt; inactive means no such curve, though single readings can be large; an effect the other way counts as inactive or inconclusive. Potency means the concentration at half of the fitted maximal effect.

SMILES	HT1080 IDH1KD tx	ATXN2 expr inh	TGFb SMAD3 inh	HepG2 viability	HT1080-NT tox	S2 tox
O=C(NC1CCCC1)C(c1ccncc1)N(Cc1ccco1)C(=O)c1ccc(-c2ccccc2)[nH]1 (configuration not stated)	15µM*	-3%	?	-3%	?	i
CNCCC=C1c2ccccc2CCc2ccccc21	?	-4%	54%	-35%	23µM*	i
COc1cc(/C=N/NC(=O)COc2c(C)cc([N+](=O)[O-])cc2C)ccc1OC(=O)c1ccccc1Br	-11%	7%	?	-15%	-11%	i
Cc1cc(Br)c(NC(=O)CCl)c(Br)c1	-1%	16%	?	-5%	2%	?
CCOCCn1c(N2CCCN(C)CC2)nc2ccccc21	/	3%	/	/	/	i
O=C(Nc1cccc(C(=O)NC2CC2)c1)c1ccc(Cl)c(S(=O)(=O)N2CCOCC2)c1	-3%	/	9%	3%	0%	?
CCOc1ccc(C(=O)Nc2cc(C)ccn2)cc1	12µM*	?	-19%	14µM*	?	i
Cc1cc(C(=O)CN2c3cccc4cccc(c34)S2(=O)=O)c(C)n1C	15µM*	-4%	-22%	4%	-30%[9.24 µM]	i
O=C(NCc1cccnc1)c1cnn(-c2ncc3c(n2)-c2ccccc2CCC3)c1C1CC1	/	/	/	/	/	i
Cc1c(C(=O)O)c(O)cc2c1C(=O)c1c(O)c([C@H]3O[C@H](CO)[C@@H](O)[C@H](O)[C@H]3O)c(O)c(O)c1C2=O	/	/	3%	3%	/	/
CCc1cc(-c2nc(N)ncc2-c2ccc(Br)cc2)c(O)cc1OC	-16%	-15%	?	22µM*	0%	i
Cc1cc(C)cc(NC2=NC3(CCCCC3)N=C(N)N2)c1	4.6µM*	0%	3%	24%	?	i
COc1cc(Nc2nc3ccccc3c3nnc(C)n23)cc(OC)c1	/	/	0%	-48%	/	/
Cc1ccc(S(=O)(=O)/N=C2\C=C(NS(=O)(=O)c3ccccc3)C(=O)c3ccccc32)cc1	?	-31%	?	-40%	?	20µM*
COc1ccc(C(=O)CN2CCN(CCN3C(=O)c4cccc5cccc(c45)C3=O)CC2)cc1	-30%	-37%	?	-19%	-27%	i
C(=N\Nc1nc2ccccc2[nH]1)/c1ccc2ncccc2c1	0.73µM*	?	?	-74%	0.65µM*	i
C/C(=N\NC(=O)c1ccc(CN2CCc3ccccc3C2)cc1)c1ccccc1O	21µM*	16µM*	?	-1%	?	i
c1ccc(Nc2cc(Nc3ccccc3)[nH]n2)cc1	?	3%	16µM*	10µM*	?	?
OCCN1CCN(C2Cc3cc(Cl)ccc3Sc3ccc(Cl)cc32)CC1 (configuration not stated) (tested in a mixture with another compound)	?	?	?	10µM*	?	?
COc1ccc(Nc2cc(C)nc(NCc3ccccc3)n2)cc1	21µM*	-38%	13µM*	-57%	18µM*	i
O=C(N/N=C/c1ccc([N+](=O)[O-])o1)c1ccncc1	18µM*	?	?	i	?	i
N#CCSc1nnc(COc2cccc3ccccc23)n1-c1ccccc1	?	?	?	-32%	?	?
Oc1ccc2sc(-c3ccccc3O)c(-c3ccc(OCCN4CCCCC4)cc3)c2c1	16µM*	?	/	/	?	?
CC(C)C[C@H](NC(=O)OC(C)(C)C)c1nnc(SCc2ccccc2)o1	-22%	-12%	0%	2%	-8%	i
Cn1nc(CC(=O)Nc2ccc3c(c2)CCC3)c2ccccc2c1=O	2.9µM*	-31%	-4%	3%	-13%	i
SMILES	HT1080 IDH1KD tx	ATXN2 expr inh	TGFb SMAD3 inh	HepG2 viability	HT1080-NT tox	S2 tox
CN(CCCNC(=O)c1cccn2c(=O)c3ccccc3nc12)Cc1ccccc1	20µM*	?	11µM*	-30%	?	?
CCN(CC)S(=O)(=O)c1ccc(N/N=C(\C)c2ccc(OC)cc2O)nc1	?	/	8.9µM*	-63%	?	i
O=C(CSc1nc2nc(-c3cccs3)cc(C(F)(F)F)c2c(=O)[nH]1)Nc1ccc(F)c(F)c1	?	?	?	-54%	?	i
CC1CCC(C(C)C)C(OC(=O)C[n+]2cc(-c3ccc(Cl)cc3)n3c2CCCCC3)C1 (configuration not stated)	21µM*	?	?	-50%	21µM*	?
c1ccc(-c2noc(-c3ccc4ccccc4c3)n2)nc1	-25%	2.2µM*	0%	-57%	-19%	i
C=CC[C@H](CC(=O)N(CCO)Cc1ccccc1)C(=O)N[C@H](COC(=O)[C@H](CC=C)CC(=O)OC(C)(C)C)Cc1ccccc1	-13%	-2%	?	1%	-13%	22µM*
COc1cc(OC)cc(C(=O)N2CCN(Cc3ccccc3C(F)(F)F)CC2)c1	-29%	2%	24%	-20%	-8%	i
CN(C)c1ccc(CNC(=O)CCCN2C(=O)CCn3nc(-c4cn(C)c5ccccc45)cc32)cc1	/	-7%	-17%	-2%	/	i
ON=C1c2cc(OCCN3CCCCC3)ccc2-c2ccc(OCCN3CCCCC3)cc21	23µM*	?	?	-53%	21µM*	?
O=c1c2cc3c(cc2n(Cc2ccc(F)cc2)c(=O)n1Cc1nc(-c2ccccc2)no1)OCO3	/	2%	10%	5%	/	i
OCC1OC(n2nc3ccccc3n2)C(O)C(O)C1O (configuration not stated)	-3%[9.24 µM]	4%	8%	-2%	-13%	i
CC(C)C[C@H]1CN([C@@H](Cc2ccc(O)cc2)CN2CCC[C@@H]2CN2C(=S)NC[C@@H]2Cc2ccccc2)C(=S)N1CCc1ccccc1	-8%	?	?	-5%	-11%	?
COc1ccc(NC(=O)c2cnc3sc(N4CCOCC4)nn3c2=O)c(OC)c1	/	4%	0%	-5%	/	i
C/C(=N\Nc1nc(N2CCOCC2)nc(N2CCOCC2)n1)c1cccs1	5%	-29%	12%	4%	-8%	i
Cc1ccc(-c2nc3ccccc3[nH]2)cc1NC(=O)COc1ccc(Cl)cc1Cl	/	6%	-34%	-32%	/	i
Cn1ccnc1Sc1cc(NCCCO)c([N+](=O)[O-])c2nonc12	?	?	?	-26%	4.1µM*	?
CCCN(CCC)CCNC(=O)c1cc(-c2ccc(Br)s2)nc2ccccc12	/	0%	0%	-21%	/	32µM*
CN(C)/[N+]([O-])=N/Oc1cc(ON=[N+]([O-])N2CCN(c3ncccn3)CC2)c([N+](=O)[O-])cc1[N+](=O)[O-]	/	/	?	-10%	/	/
N#C/C(=C(/O)CCl)c1nc2ccccc2[nH]1	?	?	10µM*	-31%	?	?
Oc1ccc(C(=S)N2CCN(c3cccc(Cl)c3)CC2)cc1	?	-3%	?	3%	?	i
Clc1ccc(-c2c[n+](Cc3ccc(Cl)cc3Cl)c3n2CCCCC3)cc1	16µM*	?	-23%	-27%	8.2µM*	?
COc1ccc(N=Nc2ccc(O)c3ncccc23)cc1	4.6µM*	/	?	-4%	?	?

Screening data from PubChem.
